For 35 compounds, z-score results are on record in PubChem BioAssay.

Molecules are shown by their SMILES. Active and inactive are the calls of the source.

This test deals with Homeobox protein Hox-A13 (Mus musculus) (UniProt Q62424). Nature of the test: disruptors of Hoxa13 oligonucleotide interaction – biochemical, fluorescence polarization, labeled oligonucleotide, primary screen (AID 1185). As to conditions: Hoxa13:DNA binding, 15 min, higher = more signal, called active from +8 up or from −8 down. A general note: In fluorescence polarisation assays a small probe gives low polarisation when free and higher when bound to something large.
Chain of Homeobox protein Hox-A13 (Mus musculus) (Q62424 whole entry, looked up): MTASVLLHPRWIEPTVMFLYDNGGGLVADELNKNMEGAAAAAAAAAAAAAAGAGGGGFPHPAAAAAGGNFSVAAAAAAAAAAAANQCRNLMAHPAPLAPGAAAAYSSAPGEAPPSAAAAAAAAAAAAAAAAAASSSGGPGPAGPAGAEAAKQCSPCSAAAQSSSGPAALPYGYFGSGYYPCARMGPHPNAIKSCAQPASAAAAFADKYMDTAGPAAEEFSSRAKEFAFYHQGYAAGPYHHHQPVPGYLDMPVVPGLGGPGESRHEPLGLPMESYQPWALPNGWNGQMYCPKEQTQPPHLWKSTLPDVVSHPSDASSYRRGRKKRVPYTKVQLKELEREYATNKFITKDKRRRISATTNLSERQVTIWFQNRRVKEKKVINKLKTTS
Turning to `CC(C)(C)N1CC=CC23O[C@@H]4/C=C\CCCOC(=O)C4[C@H]2C(=O)N(CCCCCO)[C@@H]3C1=O` (stereo not given in full), the z-score was -4.34 (inactive).

`COCCCNC(=O)[C@@]1(CCS(=O)(=O)c2ccccc2)COC(c2ccc(OCCCO)cc2)=N1`: the z-score was -4.7 (inactive).

Take `O=C1NC(=O)C2C1C=CC(C(O)c1ccc(B(O)O)cc1)N2Nc1ccc(Cl)cc1Cl` (stereo not given): the z-score is -4.45 (inactive).

For the compound `CCOc1cc(C(O)C2C=CC3C(=O)N(c4ccccc4)C(=O)C3N2Nc2ccccc2F)ccc1O` (stereo not given), the z-score was -3.71 (inactive).

In the case of `O=C1OCCC=C[C@H]2OC34C=CCN(c5ccc6ccccc6c5)C(=O)[C@H]3N(CCO)C(=O)[C@@H]4C12` (stereo not given in full), the z-score was -5.62 (inactive).

On to `CN(C)CCCNC(=O)[C@@]1(Cc2ccccc2I)c2ccccc2C(=O)N(C2CCCCC2)[C@H]1c1ccc(CO)cc1`, for which the z-score was 0.846 (inactive).

As for `COc1ccc(C#Cc2ccc3c(c2)[C@]2(C(=O)N3)[C@H](C(=O)O)[C@H]3C(=O)O[C@H](c4ccccc4)[C@H](c4ccccc4)N3[C@@H]2c2ccccc2OCCO)cc1`, the z-score is -3 (inactive).

As to `COCCOC(=O)N1C(=O)[C@@]2(c3cc(C#CC4(O)CCCCCC4)ccc31)[C@H](c1ccc(O)cc1)N1[C@H](c3ccccc3)[C@H](c3ccccc3)OC(=O)[C@H]1[C@@H]2C(=O)N1CCCCCCC1`, the z-score is 0.0885 (inactive).

Take `[N-]=[N+]=Nc1ccccc1[C@@H]1OC(c2ccc(OCCCO)cc2)=N[C@]1(Cc1ccccc1)C(=O)NCCN1CCOCC1`: the z-score was -3.81 (inactive).

`CCCCC(O)C1C=CC2C(=O)N(c3ccccc3)C(=O)C2N1Nc1ccccc1` (stereo not given): the z-score is -4.11 (inactive).

In the case of `CC=CC(O)C1C=CC2C(=O)NC(=O)C2N1Nc1ccc(Cl)cc1Cl` (stereo not given), the z-score is -3.78 (inactive).

In the case of `COC(=O)[C@H](Cc1ccccc1)N1CC2=CCCC=C[C@@H]2[C@H]1[C@H](O)Cc1ccccc1`, the z-score is -6.25 (inactive).

With `Cc1ccc(S[C@]2(C(=O)NC(C)C)CC(=O)N(C3CCCCC3)[C@@H]2c2ccc(CO)cc2I)cc1`, the z-score is -4.43 (inactive).

On to `CCCNC(=O)[C@@]1(c2ccc([N+](=O)[O-])cc2)CC(=O)N(C(C)C)[C@@H]1c1ccc(CO)cc1`, for which the z-score was -2.6 (inactive).

On to `COC(=O)[C@@]1(Cc2ccc(OC)cc2)[C@H]2c3cc(C(=O)N(C)C)[nH]c3C[C@H]2CN1C(=O)c1ccccc1`, for which the z-score was -2.93 (inactive).

`O=C1N(CCS(=O)(=O)c2ccccc2)c2ccccc2C[C@]12N=C(c1ccc(OCCCO)cc1)O[C@@H]2c1ccccc1`: the z-score was -4.51 (inactive).

In the case of `CC1=C([C@H](O)CCc2ccccc2)[C@H](CO)n2c(=O)n(-c3ccccc3)c(=O)n2C1`, the z-score is -2.24 (inactive).

Turning to `O=C1O[C@H](Cc2ccccc2)[C@@H]2[C@H]3C=CCCC=C3CN2[C@H]1Cc1ccc(O)cc1`, the z-score is -9.53 (active).

Turning to `CN(C)c1ccc(C(O)C2C=CC3C(=O)N(Cc4ccccc4)C(=O)C3N2n2cnnc2)cc1` (stereo not given), the z-score is -0.863 (inactive).

`COC(=O)[C@@]1(Cc2ccc(F)cc2)[C@H]2c3cc(C(=O)N(C)C)n(CCc4ccc(O)c(O)c4)c3C[C@H]2CN1C(=O)c1ccccc1`: the z-score is -3.03 (inactive).

Take `CCCC[C@H]1C[C@@H]1[C@@H]1N(C(C)=O)[C@H](c2cccc(OC)c2)CC12CC2`: the z-score is -3.27 (inactive).

For `CC(=O)OCC1C2CC[C@H]3C(OCc4ccc(F)cc4C(F)(F)F)OC[C@]4(C)[C@H]3C2=C(CN4C(=O)OC(C)(C)C)[C@H](C)C1COC(C)=O` (stereo not given in full), the z-score is -3.13 (inactive).

With `COc1ccccc1CN1C(=O)c2ccccc2[C@](Cc2ccccc2I)(C(=O)NCC(C)C)[C@@H]1c1ccc(CO)cc1`, the z-score is -3.82 (inactive).

As for `C[N+](C)(C)CCCC[C@@H]1NC(=O)[C@@H]2C[C@H](C(=O)NCc3ccc(F)cc3)[C@H](c3ccc(O)cc3)N2C1=O`, the z-score was -0.882 (inactive).

On to `CN1C(=O)C2C(C1=O)C1C=C(CCCO)C2C(C2CC2)N1Cc1cccc(OC(F)(F)F)c1` (stereo not given), for which the z-score was -7.06 (inactive).

In the case of `COC(=O)[C@@]1(Cc2ccccc2)[C@H]2c3cc(C(=O)N(C)C)n(Cc4ccc(S(C)(=O)=O)cc4)c3C[C@H]2CN1C(=O)c1ccccc1`, the z-score is -5.44 (inactive).

For the compound `O=C1c2ccccc2[C@@]2(Cc3ccccc3N(Cc3ccccc3)C2=O)[C@H](c2ccc(CO)cc2)N1Cc1ccccc1Cl`, the z-score is -0.299 (inactive).

In the case of `O=C1C[C@@](C(=O)NCc2ccccc2)(c2ccc([N+](=O)[O-])cc2)[C@@H](c2ccc(CO)cc2)N1C1CCCCC1`, the z-score is -2.95 (inactive).

Turning to `CC(C)c1nc2cc(Br)ccc2c(=O)o1`, the z-score is -0.27 (inactive).

As for `CCOC(=O)C1=CCC(c2cc3ccccc3[nH]2)N(CCN2CC(C(=O)OCC)=CCC2c2cc3ccccc3[nH]2)C1` (stereo not given), the z-score is -3.81 (inactive).

For `O=C(NC1CC1)[C@@H]1c2ccccc2C(=O)N(CC23CC4CC(CC(C4)C2)C3)[C@H]1c1ccc(CO)cc1`, the z-score is -5.05 (inactive).

`N#Cc1ccc(NN2C(C(O)C3CC=CCC3)C=CC3C(=O)N(c4ccccc4)C(=O)C32)cc1` (stereo not given): the z-score is -2.69 (inactive).

As to `O=C(NCC(O)CO)C1N=C(c2ccc(OCCCO)cc2)N(c2ccccc2)O1` (stereo not given), the z-score was -2.55 (inactive).

As to `CCCC[C@H]1OB(O)C[C@H]2C1=C(COc1ccccc1)C[C@H]1C(=O)C=CC(=O)[C@H]12`, the z-score is -5.45 (inactive).

In the case of `COCCn1c(C(=O)N(C)C)cc2c1C[C@H]1CN(C(=O)c3ccccc3)[C@@](Cc3ccc(OC)cc3)(C(=O)OC)[C@@H]21`, the z-score is -3.91 (inactive).
